Experimental data taken from article PMC5700166.

Columns and labels:
Test in all cases: protein-binding microarray (PBM); PBM: ~300 nM protein, 6 mM HEPES pH 7.8, 80 mM KCl, 0.5 mM EDTA, 0.5 mM EGTA, 6% glycerol, 35 ng/ul poly-dIdC, 1% milk, 1 h, room temperature; Ap Aiptasia and Nv Nematostella (sea anemones) / Co Capsaspora / Aq Amphimedon (sponge) / Dm Drosophila / Hu human; RHD is the Rel homology domain; high values mean tight binding
Settings in all cases: dsDNA, one strand shown
GST-Ap-NF-kB RHD = molecular target: T1, GST-Ap-NF-kB RHD (Exaiptasia pallida (Aiptasia), UniProt A0A913YAJ5 2-422)
T1 sequence: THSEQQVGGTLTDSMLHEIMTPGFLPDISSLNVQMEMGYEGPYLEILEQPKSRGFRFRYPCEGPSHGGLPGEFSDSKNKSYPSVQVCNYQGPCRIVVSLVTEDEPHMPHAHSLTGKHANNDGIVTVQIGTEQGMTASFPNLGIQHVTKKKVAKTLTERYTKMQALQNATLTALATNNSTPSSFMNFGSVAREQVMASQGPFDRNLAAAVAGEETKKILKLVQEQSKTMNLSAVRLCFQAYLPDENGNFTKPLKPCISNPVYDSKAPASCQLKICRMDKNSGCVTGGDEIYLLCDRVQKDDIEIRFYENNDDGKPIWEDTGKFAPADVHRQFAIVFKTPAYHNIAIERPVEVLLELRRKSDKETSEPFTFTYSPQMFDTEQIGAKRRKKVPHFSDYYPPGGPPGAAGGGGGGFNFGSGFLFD

[1] = molecular target: T2, GST-Nv-NF-kB (Cys allele) (Nematostella vectensis, UniProt E5G601 2-411)
T2 sequence: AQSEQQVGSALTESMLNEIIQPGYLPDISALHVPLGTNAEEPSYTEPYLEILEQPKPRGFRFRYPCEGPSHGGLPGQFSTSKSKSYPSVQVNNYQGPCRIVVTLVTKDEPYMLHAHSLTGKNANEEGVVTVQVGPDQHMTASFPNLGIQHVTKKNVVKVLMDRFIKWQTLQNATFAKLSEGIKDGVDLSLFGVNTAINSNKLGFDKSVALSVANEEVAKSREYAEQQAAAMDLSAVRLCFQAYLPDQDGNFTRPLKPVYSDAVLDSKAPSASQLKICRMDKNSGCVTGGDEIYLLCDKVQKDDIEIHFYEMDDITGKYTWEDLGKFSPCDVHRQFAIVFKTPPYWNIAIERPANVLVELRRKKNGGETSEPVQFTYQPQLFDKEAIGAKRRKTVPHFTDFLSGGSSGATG

GST-Co-NF-kB = molecular target: T3, GST-Co-NF-kB (Capsaspora owczarzaki, UniProt F1ARL5 200-546)
T3 sequence: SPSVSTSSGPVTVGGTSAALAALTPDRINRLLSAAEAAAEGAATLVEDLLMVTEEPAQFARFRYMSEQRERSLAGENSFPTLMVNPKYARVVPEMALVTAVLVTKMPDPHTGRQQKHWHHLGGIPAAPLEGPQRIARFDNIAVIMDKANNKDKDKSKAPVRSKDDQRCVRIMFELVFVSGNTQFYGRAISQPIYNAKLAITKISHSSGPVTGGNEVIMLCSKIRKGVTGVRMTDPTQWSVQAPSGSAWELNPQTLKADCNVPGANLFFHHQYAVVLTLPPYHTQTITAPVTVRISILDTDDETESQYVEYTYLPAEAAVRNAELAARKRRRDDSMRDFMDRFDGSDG

GST-Dm-Relish = molecular target: T4, GST-Dm-Relish (Drosophila melanogaster, UniProt Q94527 99-473)
T4 sequence: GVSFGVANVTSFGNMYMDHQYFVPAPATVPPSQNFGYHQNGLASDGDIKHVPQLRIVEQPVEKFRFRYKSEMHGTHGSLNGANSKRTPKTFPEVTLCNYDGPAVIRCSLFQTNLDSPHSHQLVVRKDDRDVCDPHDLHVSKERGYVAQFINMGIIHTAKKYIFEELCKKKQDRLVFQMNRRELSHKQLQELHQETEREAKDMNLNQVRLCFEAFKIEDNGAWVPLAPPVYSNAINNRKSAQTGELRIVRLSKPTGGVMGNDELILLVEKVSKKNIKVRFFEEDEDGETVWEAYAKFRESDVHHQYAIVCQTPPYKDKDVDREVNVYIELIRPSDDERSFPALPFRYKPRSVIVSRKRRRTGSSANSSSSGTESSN

GST-Aq-NF-kB = molecular target: T5, GST-Aq-NF-kB (Amphimedon queenslandica, UniProt A9Y5G7 2-389)
T5 sequence: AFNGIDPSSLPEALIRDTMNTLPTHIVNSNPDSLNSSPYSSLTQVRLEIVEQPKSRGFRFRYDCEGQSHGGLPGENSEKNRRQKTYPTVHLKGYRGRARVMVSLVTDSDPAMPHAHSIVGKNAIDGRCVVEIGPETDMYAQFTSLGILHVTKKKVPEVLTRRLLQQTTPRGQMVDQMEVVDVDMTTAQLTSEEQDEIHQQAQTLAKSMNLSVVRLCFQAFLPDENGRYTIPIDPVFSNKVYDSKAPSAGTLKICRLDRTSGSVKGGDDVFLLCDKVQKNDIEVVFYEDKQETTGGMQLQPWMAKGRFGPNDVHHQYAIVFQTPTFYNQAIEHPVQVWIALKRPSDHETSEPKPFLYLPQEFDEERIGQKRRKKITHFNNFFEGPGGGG

| Sequence | binding signal (GST-Ap-NF-kB RHD) [z-score] | binding signal [1] [z-score] | binding signal (GST-Co-NF-kB) [z-score] | binding signal (GST-Dm-Relish) [z-score] | binding signal (GST-Aq-NF-kB) [z-score] |
| --- | --- | --- | --- | --- | --- |
| CCGATTAACATCAGGGATTTCCATGATGTTAATCGGGTCTTGATTCGCTTGACGCTGCTG | 4.13 | 3.8 | 1.29 | 7.94 | 5.39 |
| CCGATTAACATCAGGGAATTCCATGATGTTAATCGGGTCTTGATTCGCTTGACGCTGCTG | 5.46 | 6.55 | 3.71 | 7.15 | 6.68 |
| CCGATTAACATCAAATCTTTCCCTGATGTTAATCGGGTCTTGATTCGCTTGACGCTGCTG | 3.05 | 5.25 | 5.78 | 1.24 | 4.92 |
| CCGATTAACATCAGATACCCCCCTGATGTTAATCGGGTCTTGATTCGCTTGACGCTGCTG | 6.55 | 4.3 | 4.8 | 3.94 | 4.46 |
| CCGATTAACATCAACGCCCCCCCTGATGTTAATCGGGTCTTGATTCGCTTGACGCTGCTG | 5.09 | 4.29 | 4.15 | 4.35 | 4.73 |
| CCGATTAACATCAAACTCTCCCCTGATGTTAATCGGGTCTTGATTCGCTTGACGCTGCTG | 5.13 | 4.94 | 6.22 | 1.21 | 4.74 |
| CCGATTAACATCAGACCTTCCCCTGATGTTAATCGGGTCTTGATTCGCTTGACGCTGCTG | 4.8 | 4.93 | 4.12 | 4.54 | 5.13 |
| CCGATTAACATCAAAAGAATCCCTGATGTTAATCGGGTCTTGATTCGCTTGACGCTGCTG | 3.44 | 3.59 | 1.15 | 5.35 | 4.69 |
| CCGATTAACATCAAGCACCCCCTTGATGTTAATCGGGTCTTGATTCGCTTGACGCTGCTG | 4.4 | 3.21 | 1.76 | 2.85 | 4.66 |
| CCGATTAACATCAAATAAATCCCTGATGTTAATCGGGTCTTGATTCGCTTGACGCTGCTG | 3.07 | 4.02 | 1.92 | 5.66 | 5.06 |
| CCGATTAACATCACGTATTTCCCTGATGTTAATCGGGTCTTGATTCGCTTGACGCTGCTG | 3.32 | 4.03 | 3.79 | 4.26 | 3.99 |
| CCGATTAACATCAGAAATCCCACTGATGTTAATCGGGTCTTGATTCGCTTGACGCTGCTG | 2.54 | 2.54 | 1.65 | 5.45 | 2.41 |
| CCGATTAACATCAGGGAGGGTAATGATGTTAATCGGGTCTTGATTCGCTTGACGCTGCTG | 2.31 | 2.15 | 1.71 | 1.12 | 2.39 |
| CCGATTAACATCAAATGACCCCCTGATGTTAATCGGGTCTTGATTCGCTTGACGCTGCTG | 4.25 | 2.8 | 2.98 | 3.27 | 4.02 |
| CCGATTAACATCAGGGAATGCCATGATGTTAATCGGGTCTTGATTCGCTTGACGCTGCTG | 1.69 | 2.76 | 1.43 | 2.52 | 3.45 |
| CCGATTAACATCAGGGGAGAAAATGATGTTAATCGGGTCTTGATTCGCTTGACGCTGCTG | 4.25 | 5.5 | 8.56 | 2.26 | 3.89 |
| CCGATTAACATCAAATGGGAATTTGATGTTAATCGGGTCTTGATTCGCTTGACGCTGCTG | 1.19 | 4.5 | 1.12 | 4.52 | 2.35 |
| CCGATTAACATCAAAAATCCCATTGATGTTAATCGGGTCTTGATTCGCTTGACGCTGCTG | 3.2 | 3.67 | 1.08 | 7.97 | 3.96 |
| CCGATTAACATCAGGGAAAGAAATGATGTTAATCGGGTCTTGATTCGCTTGACGCTGCTG | 1.61 | 3.74 | 4.91 | 1.72 | 3.72 |
| CCGATTAACATCAGGGGGTCTACTGATGTTAATCGGGTCTTGATTCGCTTGACGCTGCTG | 4.22 | 2.44 | 1.58 | 7.11 | 4.4 |
| CCGATTAACATCACGGGGGGGACTGATGTTAATCGGGTCTTGATTCGCTTGACGCTGCTG | 5.94 | 4.86 | 7.62 | 4.51 | 5.17 |
| CCGATTAACATCAAGTACTTCCCTGATGTTAATCGGGTCTTGATTCGCTTGACGCTGCTG | 2.1 | 2.22 | 2.13 | 8.12 | 3.13 |
| CCGATTAACATCAGCACCCCCCCTGATGTTAATCGGGTCTTGATTCGCTTGACGCTGCTG | 5.67 | 3.51 | 4.07 | 4.44 | 4.32 |
| CCGATTAACATCAGGACTCTCCCTGATGTTAATCGGGTCTTGATTCGCTTGACGCTGCTG | 3.59 | 5.02 | 1.1 | 2.07 | 7.56 |
| CCGATTAACATCACAAAAATCCCTGATGTTAATCGGGTCTTGATTCGCTTGACGCTGCTG | 5.86 | 6.11 | 2.59 | 8.17 | 6.23 |
| CCGATTAACATCAAGGGGGAGGGTGATGTTAATCGGGTCTTGATTCGCTTGACGCTGCTG | 4.24 | 3.46 | 4.4 | 3.15 | 4.42 |
| CCGATTAACATCAGGGGAGGAAATGATGTTAATCGGGTCTTGATTCGCTTGACGCTGCTG | 3.45 | 4.2 | 7.38 | 1.91 | 3.51 |
| CCGATTAACATCAAACCCCCCCGTGATGTTAATCGGGTCTTGATTCGCTTGACGCTGCTG | 6.76 | 3.82 | 5.57 | 7 | 4.9 |
